Here are results for 60 compounds from PubChem BioAssay AID431 (Sanford-Burnham Center for Chemical Genomics, 2006).

The campaign covered roughly 63,000 compounds. About 1,100 (1.7%) were called active. Only a selection was taken, and actives are over-represented in it overall. Potency and affinity values are given separately. A number with no mark means an inactive call.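 Rule for the calls: active = compounds whose percent cytotoxicity in the single-dose primary screen, scaled between solvent and toxic-drug controls, exceeds 50; inactive = the rest.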

The nature of this test: cytotoxicity in KRAS-transformed pancreatic duct cells, primary screen, cell-based, fluorescence, HTS (AID 431).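 Note: 0% = DMSO solvent wells and 100% = doxorubicin-treated wells.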 The settings on record: HPDE-C7K KRASV12 cells, Alamar Blue viability, 48 h; at 10 µM; active compounds read high.
Regarding `O=C(O)c1ccc(NS(=O)(=O)c2ccc3c(c2)OCCO3)cc1`, the cytotoxicity is 1.7%.
`CCCCCCOC(=O)C(C#N)c1nc2ccccc2nc1N1CCCCC1` (stereo not given): the cytotoxicity is -16.1%.
With `Cc1cc(C)c(NC(=O)CN2CCN3CCCC3C2)c(C)c1` (stereo not given) the figure was 2.9%; with `O=C(CCCC(=O)N(CC(=O)NC1CCCC1)Cc1ccc(F)cc1)Nc1ccccn1`, 14.7%; with `COc1cccc(C2=NOC(C(=O)NC(C)C)C2)c1` (stereo not given), -9.8%.
As for `CCCCOC(=O)CSc1nc(N)c(C#N)c(-c2ccc(OCC)cc2)c1C#N`, the figure is 17%; as for `O=C(CCN1c2ccccc2Sc2ccccc21)OCc1nnc(-c2ccccc2)o1`, 3.5%; as for `CN1CCN(S(=O)(=O)c2ccc(NC(=O)c3ccc(Br)o3)cc2)CC1`, -14.1%.
Regarding `O=C(c1ccc(CN2CCc3ccccc3C2)cc1)N1CCCCC1`, the cytotoxicity was -21.9%.
With `COc1ccc(-c2cnc(N)nc2-c2ccc(OC)cc2O)cc1` the figure was -1.3%; with `CNc1cc(C)nc(-n2nc(C)cc2C)n1`, -14.9%.
With `Brc1ccc(-c2nc(-c3ccncc3)no2)o1`, the cytotoxicity was 0.3%.
Take `COc1cc(OC)cc(C(=O)Nc2ncc3c(n2)CC(C)CC3=O)c1` (stereo not given): the cytotoxicity is 18.9%.
As for `CNC(=O)c1cc(S(=O)(=O)N(C)C)ccc1Cl`, the figure is 2.1%.
With `CCC(=O)Nc1c(C#N)c2nc3ccccc3nc2n1-c1ccccc1C` the figure was 2.8%.
With `CCCCc1nc(NCCNC(=O)c2ccco2)c(C#N)c2c1CSC(C)(C)C2` the figure was 80.9% (active).
Consider `COCCn1nnnc1SCC(=O)N1CCCCC1`, for which the cytotoxicity was -12.2%.
With `CN(C)S(=O)(=O)c1ccc(C(=O)Nc2ccc(Cl)cc2)cc1` the figure was 1.5%; with `CCOC(=O)C1CCN(Cc2ccc(O)c3ncccc23)CC1`, -4.5%; with `CC1=C(C)C(=O)NC(Nc2nc(C)c3cc(C)cc(C)c3n2)N1` (stereo not given), 90.8% (active).
As for `Cc1nc2cc(CO)ccc2s1`, the figure is 1.8%.
On to `Cc1cc(O)ccc1Nc1nc(-c2sc(N)nc2C)cs1`, for which the cytotoxicity is 13%.
Regarding `CCSc1ncnc2c(C#N)c3n(c12)CCCCC3`, the cytotoxicity is -17%.
As for `Cc1cc(Nc2cccc(C)c2C)n2nc(C)nc2n1`, the figure is 9%; as for `Cc1c(C(=O)N2CCOCC2)[nH]c2c1C(=O)CC(c1ccc(Cl)cc1)C2` (stereo not given), -7.4%; as for `COC(=O)C1=C(C)NC(C)=C(C(=O)OC)C1c1ccc(OC(=O)c2ccco2)cc1`, 11%.
In the case of `Cc1cc(C(=O)NCCN2CCN(c3cccc(Cl)c3)CC2)n(-c2ccccc2)n1`, the cytotoxicity is 60.3% (active).
As for `CCCCCCOC(=O)C(C#N)c1nc2ccccc2nc1N1CCN(C)CC1` (stereo not given), the figure is 70.2% (active).
With `O=C1c2ccccc2S(=O)(=O)N1Cc1nc2ccccc2s1` the figure was 3.2%.
With `Cc1ccc(N2CC(C(=O)N3CCN(c4ccccc4)CC3)CC2=O)cc1` (stereo not given) the figure was 30.6%; with `O=S(=O)(Nc1nc2ccccc2nc1NCc1ccco1)c1ccc(Cl)cc1`, 20.9%.
For the compound `O=C(Nc1nc2ccccc2n1CCN1CCCC1)c1ccc(Cl)cc1`, the cytotoxicity is 62.1% (active).
As for `COc1ccc(CC(C)N2CCN(c3ccccc3OC)CC2)cc1OC` (stereo not given), the figure is 8.7%; as for `Cc1ccc(C(=O)NCCNC(=O)CN2CCCC2)cc1`, -4.9%; as for `O=C(Cn1nnc(-c2ccc3c(c2)OCO3)n1)NCc1ccco1`, -12.9%.
Take `COc1ccc(NC(=O)N2CCn3c2nc2ccccc23)cc1`: the cytotoxicity was -17.6%.
As for `Cc1cc(=O)c2cc(Cl)ccc2[nH]1`, the figure is -4.6%.
For the compound `Cc1cccc(-n2c(SCC(=O)Nc3nonc3C)nnc2-c2ccoc2C)c1`, the cytotoxicity was -13.8%.
In the case of `CCOc1ccc(Nc2c3c(nc4ncnn24)CC(C)CC3)cc1` (stereo not given), the cytotoxicity was 4.3%.
With `Cc1ccc(C(=O)CSC2=C(C#N)C(c3ccco3)C3=C(CC(C)(C)CC3=O)N2)cc1` (stereo not given) the figure was 18.2%; with `CCOC(=O)c1ccc(N2CC(O)=C(c3nc4ccccc4c(=O)[nH]3)C2=N)cc1`, 51.4% (active); with `CCn1cc(C(=O)NCC2CCCO2)c(=O)c2cc(S(=O)(=O)N(C)C3CCCCC3)ccc21` (stereo not given), 13.1%.
For `Cn1ccnc1Sc1nnnn1-c1ccccc1`, the cytotoxicity is -9.8%.
Regarding `CC1CC(=O)N(Cc2ccccc2)c2ccccc2N1C=O` (stereo not given), the cytotoxicity is 7.1%.
As for `O=C(NC1CCCCC1)N1CCC(c2nc3ccc(Cl)cc3[nH]2)CC1`, the figure is 7.4%; as for `Cn1c(NCCCN2CCOCC2)nc2c1c(=O)n(Cc1ccc(Cl)c(Cl)c1)c(=O)n2C`, 54.6% (active); as for `Cc1ccc(C)c(S(=O)(=O)C(C#N)c2nc3ccccc3nc2N2CCCC2)c1` (stereo not given), 14.7%.
As for `CS(=O)(=O)N(CC(=O)N1CCN(Cc2ccccc2)CC1)Cc1ccccc1`, the figure is -3%.
`CCO/C=N/c1c(C#N)c(CC#N)nn1-c1ccccc1`: the cytotoxicity is -4.3%.
Take `Cc1onc(-c2c(F)cccc2Cl)c1C(=O)NCCc1ccc(S(N)(=O)=O)cc1`: the cytotoxicity was -7.2%.
In the case of `COc1ccccc1Nc1nc(-c2cccs2)cs1`, the cytotoxicity was 18.3%.
Regarding `COC(=O)c1cc(N2C(=O)C3C(C2=O)C2(C)C=CC3(C)O2)ccc1Cl` (stereo not given), the cytotoxicity is 8%.
With `Cc1cc(NS(=O)(=O)c2ccc(NC(=O)Nc3ccccc3)cc2)no1` the figure was -21%.
Consider `CCOC(=O)C1=C(C)NC2=C(C(=O)c3ccccc32)C1c1cccnc1` (stereo not given), for which the cytotoxicity is 12.3%.
Turning to `O=C1CC(O)(C(F)(F)F)Oc2c1ccc1ccccc21` (stereo not given), the cytotoxicity was 88.6% (active).
Consider `CCc1nnc(NC(=O)CSc2nnc(Cc3cccn3C)n2C)s1`, for which the cytotoxicity was 4%.
Regarding `CC1CCCCC1NC(=O)CSc1nc2ccccc2c(=O)n1Cc1ccco1` (stereo not given), the cytotoxicity is -6.9%.
With `c1ccc(CSc2nnc(-c3cccs3)n2Cc2ccco2)cc1` the figure was -21.5%; with `CCc1cc(C(=O)COc2ccccc2F)c(O)cc1O`, -13.8%; with `Cc1cc(N2CCN(c3ccccc3)CC2)nc(-c2ccccc2)n1`, -1.4%.
